# Data reported in the supplement of paper PMC4466140.
# B1: unnamed (peptide)
# chain: HPRFVSPRIPSRIVK
# Target: ScBbc1
# Test: SPOT peptide array binding signal intensity (averaged, normalized) (arbitrary units (background-subtracted, floor 0; scale differs between SH3 domains)); higher = stronger binding of the SH3 domain to the peptide
# How it was run: (§1)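 GST-fused SH3 domains from four yeast species were expressed in E. coli BL21(DE3), purified on glutathione Sepharose and incubated at 10 μg/ml overnight at 4°C in TBS-based blocking buffer on cellulose membranes carrying synthetic 15-mer peptides, with cysteines replaced by serines. Bound protein was detected with anti-GST antibody, an HRP anti-mouse secondary and luminol, then imaged and quantified with Genespotter. Binding signal is the normalized, background-subtracted spot intensity averaged over replicates, in arbitrary units that differ between domains.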
row,Binder,SPOT peptide array binding signal intensity
1,B1,283

# Target: ScBem1-D1
# Test: as above
# How it was run: as §1
row,Binder,SPOT peptide array binding signal intensity
1,B1,21.5

# Target: ScBzz1-D1
# Test: as above
# How it was run: as §1
row,Binder,SPOT peptide array binding signal intensity
1,B1,62

# Target: ScBzz1-D2
# Test: as above
# How it was run: as §1
row,Binder,SPOT peptide array binding signal intensity
1,B1,73.5

# Target: ScCyk3
# Test: as above
# How it was run: as §1
row,Binder,SPOT peptide array binding signal intensity
1,B1,12

# Target: ScFus1
# Test: as above
# How it was run: as §1
row,Binder,SPOT peptide array binding signal intensity
1,B1,147

# Target: ScHof1
# Test: as above
# How it was run: as §1
row,Binder,SPOT peptide array binding signal intensity
1,B1,8.75

# Target: ScHse1
# Test: as above
# How it was run: as §1
row,Binder,SPOT peptide array binding signal intensity
1,B1,820

# Target: ScLsb1
# Test: as above
# How it was run: as §1
row,Binder,SPOT peptide array binding signal intensity
1,B1,531

# Target: ScLsb2
# Test: as above
# How it was run: as §1
row,Binder,SPOT peptide array binding signal intensity
1,B1,694

# Target: ScLsb3
# Test: as above
# How it was run: as §1
row,Binder,SPOT peptide array binding signal intensity
1,B1,2050

# Target: ScLsb4
# Test: as above
# How it was run: as §1
row,Binder,SPOT peptide array binding signal intensity
1,B1,114

# Target: ScMyo3
# Test: as above
# How it was run: as §1
row,Binder,SPOT peptide array binding signal intensity
1,B1,27

# Target: ScMyo5
# Test: as above
# How it was run: as §1
row,Binder,SPOT peptide array binding signal intensity
1,B1,32.5

# Target: ScNbp2
# Test: as above
# How it was run: as §1
row,Binder,SPOT peptide array binding signal intensity
1,B1,510

# Target: ScPex13
# Test: as above
# How it was run: as §1
row,Binder,SPOT peptide array binding signal intensity
1,B1,86.2

# Target: ScRvs167
# Test: as above
# How it was run: as §1
row,Binder,SPOT peptide array binding signal intensity
1,B1,820

# Target: ScSho1
# Test: as above
# How it was run: as §1
row,Binder,SPOT peptide array binding signal intensity
1,B1,256

# Target: ScSla1-D1-D2
# Test: as above
# How it was run: as §1
row,Binder,SPOT peptide array binding signal intensity
1,B1,720

# Target: ScSla1-D3
# Test: as above
# How it was run: as §1
row,Binder,SPOT peptide array binding signal intensity
1,B1,36

# Target: SpAbp1-D1
# Test: as above
# How it was run: as §1
row,Binder,SPOT peptide array binding signal intensity
1,B1,180

# Target: SpBbc1
# Test: as above
# How it was run: as §1
row,Binder,SPOT peptide array binding signal intensity
1,B1,19

# Target: SpBzz1-D1
# Test: as above
# How it was run: as §1
row,Binder,SPOT peptide array binding signal intensity
1,B1,350

# Target: SpBzz1-D2
# Test: as above
# How it was run: as §1
row,Binder,SPOT peptide array binding signal intensity
1,B1,1

# Target: SpCyk3
# Test: as above
# How it was run: as §1
row,Binder,SPOT peptide array binding signal intensity
1,B1,4

# Target: SpHof1
# Test: as above
# How it was run: as §1
row,Binder,SPOT peptide array binding signal intensity
1,B1,145

# Target: SpHof1-2
# Test: as above
# How it was run: as §1
row,Binder,SPOT peptide array binding signal intensity
1,B1,15.8

# Target: SpHof1-3
# Test: as above
# How it was run: as §1
row,Binder,SPOT peptide array binding signal intensity
1,B1,295

# Target: SpHse1
# Test: as above
# How it was run: as §1
row,Binder,SPOT peptide array binding signal intensity
1,B1,318

# Target: SpLsb1
# Test: as above
# How it was run: as §1
row,Binder,SPOT peptide array binding signal intensity
1,B1,1380

# Target: SpLsb4
# Test: as above
# How it was run: as §1
row,Binder,SPOT peptide array binding signal intensity
1,B1,2670

# Target: SpMyo1
# Test: as above
# How it was run: as §1
row,Binder,SPOT peptide array binding signal intensity
1,B1,49

# Target: SpNbp2
# Test: as above
# How it was run: as §1
row,Binder,SPOT peptide array binding signal intensity
1,B1,78.5

# Target: SpPex13
# Test: as above
# How it was run: as §1
row,Binder,SPOT peptide array binding signal intensity
1,B1,32

# Target: SpRvs167
# Test: as above
# How it was run: as §1
row,Binder,SPOT peptide array binding signal intensity
1,B1,254

# Target: SpSla1-D1-D2
# Test: as above
# How it was run: as §1
row,Binder,SPOT peptide array binding signal intensity
1,B1,1.5

# Target: SpSla1-D3
# Test: as above
# How it was run: as §1
row,Binder,SPOT peptide array binding signal intensity
1,B1,11
